The record followed here is PubChem BioAssay AID1851 (National Center for Advancing Translational Sciences (NCATS), 2009).

Molecules are shown by their SMILES. Screen size: about 16,000 compounds; about 5,100 (32%) were called active. Another 25% or so got no clear call; they are omitted. Some of the results follow. Values without a mark were called inactive. Calls follow the shape of the dose curve; as a rule, active = well fitted curve in the direction sought with a large enough effect; inconclusive = small, poorly fitted or top-dose-only effect, or effect the other way; inactive = no such curve, though single readings can be large or run the other way.
% is scaled to controls: 0 for no effect and ±100 for the full control effect.

The target in the experiment is Cytochrome P450 3A4 (Homo sapiens) (UniProt P08684). In words: Cytochrome panel assay with activity outcomes. Particulars: recombinant CYP, pro-luciferin dealkylation, luminescence, p450-cyp3a4; series mostly up to 57.1 µM; activity, negative = inhibition: at the top concentration.
Sequence of Cytochrome P450 3A4 (Homo sapiens) (P08684 whole entry, looked up): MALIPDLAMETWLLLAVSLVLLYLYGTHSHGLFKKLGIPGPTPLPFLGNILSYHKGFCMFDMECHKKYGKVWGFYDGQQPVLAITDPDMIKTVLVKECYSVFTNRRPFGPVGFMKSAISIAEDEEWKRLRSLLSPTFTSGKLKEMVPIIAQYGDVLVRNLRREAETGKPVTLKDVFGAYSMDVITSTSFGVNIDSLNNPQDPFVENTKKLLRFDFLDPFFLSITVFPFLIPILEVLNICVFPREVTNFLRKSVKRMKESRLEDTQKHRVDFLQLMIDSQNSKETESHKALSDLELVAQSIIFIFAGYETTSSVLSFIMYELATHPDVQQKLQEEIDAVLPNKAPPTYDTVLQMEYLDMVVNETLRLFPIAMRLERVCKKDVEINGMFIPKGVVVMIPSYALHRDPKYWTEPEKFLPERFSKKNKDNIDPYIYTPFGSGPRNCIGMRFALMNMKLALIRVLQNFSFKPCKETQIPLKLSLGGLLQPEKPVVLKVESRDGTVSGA
Turning to `O=C(O)c1cc2ccccc2c(Cc2cc3ccccc3c(C(=O)O)c2O)c1O` (tested in a mixture with another compound), the activity, negative = inhibition was -32.8% [at 25.6 µM].
Take `Cc1c(NCc2cc(Cl)ccc2O)c(=O)n(-c2ccccc2)n1C`: the AC50 was 14.1 µM (active).
Still for that read-out and setting: the value for `Cc1ccc(OCC(=O)N2CCN(c3ccc([N+](=O)[O-])c(N4CCOCC4)c3)CC2)cc1` was 7.08 µM (active); that for `Cc1cccc(OCCCCCn2ccnc2)c1` was 0.562 µM (active); that for `COc1ccc(-c2nc3cnc(Nc4cccc(OC)c4)nc3n(CCC#N)c2=O)cc1` was 3.98 µM (active).
On to `O=C(c1ccc2c(c1)N(Cc1ccccc1)C(=O)CS2)N1CCOCC1`, for which the “activity, negative = inhibition” value is -28.8%.
Still for that read-out and setting: the result for `Cc1ccc(-n2c(=O)c3sccc3n(CC(=O)NCc3ccco3)c2=O)cc1F` reads -1.5%.
For the compound `COC(=O)[C@@]1(Cc2ccc(F)cc2)[C@H]2c3cc(C(=O)N4CCCC4)n(Cc4ccc(C)o4)c3C[C@H]2CN1C(=O)c1ccccc1`, the AC50 was 3.16 µM (active).
On to `CN(CCO)c1nc(N)c2c(N)nc3c(c2c1C#N)CC(=O)N3C1CCCC1`, for which the AC50 was 10 µM (active).
Consider `O=C(Nc1ccc2ccccc2c1)c1onc2c1CCCC2`, for which the “activity, negative = inhibition” value was -20.2%.
Turning to `CCc1cc2c(=O)[nH]cnc2s1`, the AC50 entry is “inactive”.
The same measure, in the same setting: the value for `Brc1cc2c(cc1/C=N/Nc1nc(N3CCCC3)nc(N3CCOCC3)n1)OCO2` was 2.82 µM (active).
The same measure, in the same setting: the value for `O=C1N=C2SCCN2/C1=C\c1c(Cl)cccc1Cl` was 10 µM (active).
`N#C[C@H](Cc1ccc(O)cc1)c1ccc(O)cc1`: the AC50 is 12.6 µM (active).
In the case of `CCOc1cc2[nH]c(=O)n(CCC(=O)NCc3ccc(OC)cc3)c(=O)c2cc1OCC`, the AC50 was 3.55 µM (active).
The same measure, in the same setting: the result for `COC(=O)[C@H]1C[C@@H]1[C@H](NC(=O)c1cc(C)nn1C)c1ccccc1` reads 6.31 µM (active).
Take `CSc1ccc(NC(=O)NCCN2CCc3ccccc3C2)cc1`: the “activity, negative = inhibition” value is -27.6%.
The same measure, in the same setting: the result for `O=C(O)c1ccccc1Nc1ccccc1` reads 10.2%.
Take `S=C(Nc1ccccc1)N1CCCCC1`: the “activity, negative = inhibition” value is -4.5%.
In the case of `COc1ccccc1CC(=O)Nc1cc2oc3ccccc3c2cc1OC`, the concentration at half-maximal activity (AC50) was 7.08 µM (active).
The same measure, in the same setting: the result for `O/N=C/c1cc(Cl)ccc1OCc1cccc2ccccc12` reads 7.94 µM (active).
Take `Cn1c(=O)n(C)c2cc(/C=N/n3cnnc3)ccc21`: the activity, negative = inhibition was 2.58% [at 2.29 µM].
`COc1ccc(/C=N/n2c(-c3cccs3)n[nH]c2=S)cc1`: the AC50 was 8.91 µM (active).
`CN(C)c1ncc2nc(-c3cccc(C#N)c3)c(=O)n(CCC#N)c2n1`: the “activity, negative = inhibition” value is 10.2%.
As for `CCn1c(SCC(=O)NC(=O)NCc2ccco2)nnc1-c1cccs1`, the AC50 is 1.26 µM (active).
In the case of `O=C(Nc1ccc(Cl)cc1)NC1CCCCC1`, the activity, negative = inhibition was 9.33% [at 2.29 µM].
Turning to `COc1ccc(C(=O)NCC(c2ccc(F)cc2)N2CCOCC2)cc1S(=O)(=O)N1CCCC1` (stereo unspecified), the “activity, negative = inhibition” value was 3.78%.
As for `Cn1c(C(=O)O)c(CC(=O)NCc2cccnc2)c2ccccc21`, the “activity, negative = inhibition” value is 17.8%.
Still for that read-out and setting: the value for `Cc1nc2cnc(Oc3ccccc3)nc2n(C)c1=O` was -6.94%; that for `CCOC(=O)CN(c1ccccn1)S(=O)(=O)c1ccccc1` was -29.6%.
Consider `COc1ccc(-n2c(=O)c(-c3cccs3)nc3cnc(Oc4ccccc4)nc32)cc1`, for which the “activity, negative = inhibition” value is -9.44%.

As a reminder, the AC50 is the concentration at which the activity in the assay is half-maximal.
